Read-out in assay [1]: Matrix Metallopeptidase 1 (MMP1), MMP1 (gene 4312)
As to the kind of experiment: BSK_BF4T_MMP1: BioMAP Diversity Plus: BF4T Assay for Matrix Metallopeptidase 1 (MMP1) Biomarker Activity (AID 2284270). The settings on record: primary human bronchial epithelial cells with fibroblasts. An outline of the steps:
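MMP-1 quantified by ELISA in primary human bronchial epithelial/dermal fibroblast co-cultures, 24 hours post-dosing, with DMSO as baseline; parallel sulforhodamine B staining (560 nm) tracks overt cytotoxicity.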

Read-out in assay [2]: Matrix Metallopeptidase 3 (MMP3), MMP3 (gene 4314)
As to the kind of experiment: BSK_BF4T_MMP3: BioMAP Diversity Plus: BF4T Assay for Matrix Metallopeptidase 3 (MMP3) Biomarker Activity (AID 2284271). The settings on record: primary human bronchial epithelial cells with fibroblasts. An outline of the steps:
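MMP-3 level read by ELISA after 24 h chemical exposure of bronchial epithelial cell/dermal fibroblast co-cultures, fitted upward relative to DMSO. Parallel cultures stained with 0.1% SRB after TCA fixation gauge overt cytotoxicity.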

Read-out in assay [3]: Tissue plasminogen activator (tPA), PLAT (gene 5327)
In words: BSK_BF4T_tPA: BioMAP Diversity Plus: BF4T Assay for Tissue plasminogen activator (tPA) Biomarker Activity (AID 2284272). The settings on record: primary human bronchial epithelial cells with fibroblasts. The procedure, abridged: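 tPA level quantified by ELISA at 24 h post-treatment in bronchial epithelial/dermal fibroblast co-cultures, gain of signal scored against DMSO baseline. Parallel cultures stained with 0.1% SRB (560 nm) to flag overt cytotoxicity.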

Read-out in assay [4]: Plasminogen Activator Inhibitor-1 (PAI1), SERPINE1 (gene 5054)
As to the kind of experiment: BSK_BF4T_PAI1: BioMAP Diversity Plus: BF4T Assay for Plasminogen Activator Inhibitor-1 (PAI1) Biomarker Activity (AID 2284273). The settings on record: primary human bronchial epithelial cells with fibroblasts. An outline of the steps:
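PAI-1 levels quantified by ELISA 24 h post-dosing in bronchial epithelial cell plus dermal fibroblast cultures. Signal gain referenced to DMSO baseline. Sulforhodamine B total-protein staining of parallel wells checked cytotoxicity.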

The nature of assay [5]: BSK_BF4T_SRB: Viability Assessment in the BioMAP Diversity Plus: BF4T Assay (AID 2284274). The settings on record: primary human bronchial epithelial cells with fibroblasts. An outline of the steps: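 Cytotoxicity measured as total protein: cells fixed with 10% TCA, stained with 0.1% SRB, read at 560 nm. Bronchial epithelial/dermal fibroblast co-culture, 24 h after dosing, with positive-direction fitting relative to DMSO.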

Read-out in assay [6]: urokinase Plasminogen Activator (uPA), PLAU (gene 5328)
In words: BSK_BF4T_uPA: BioMAP Diversity Plus: BF4T Assay for urokinase Plasminogen Activator (uPA) Biomarker Activity (AID 2284275). The settings on record: primary human bronchial epithelial cells with fibroblasts. The procedure, abridged: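 uPA levels measured by ELISA at 24 hours in BF4T cultures (bronchial epithelial cells plus dermal fibroblasts) and compared with DMSO; cytotoxicity tracked in parallel cultures by sulforhodamine B staining.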

Read-out in assay [7]: Matrix Metallopeptidase 9 (MMP9), MMP9 (gene 4318)
In words: BSK_BF4T_MMP9: BioMAP Diversity Plus: BF4T Assay for Matrix Metallopeptidase 9 (MMP9) Biomarker Activity (AID 2284276). The settings on record: primary human bronchial epithelial cells with fibroblasts. The procedure, abridged:
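MMP-9 levels were measured by ELISA after 24 h exposure of bronchial epithelial cell/dermal fibroblast co-cultures, with DMSO as baseline. Parallel cultures were stained with 0.1% SRB after TCA fixation, read at 560 nm, to flag overt cytotoxicity.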

Read-out in assay [8]: Interleukin-8 (IL8), CXCL8 (gene 3576)
In words: BSK_IMphg_IL8: BioMAP Diversity Plus: IMphg Assay for Interleukin-8 (IL8) Biomarker Activity (AID 2284277). The settings on record: primary human endothelial cells with macrophages. The procedure, abridged:
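IL-8 levels were measured by ELISA 24 h after dosing in primary human venular endothelial cell–macrophage cultures, referenced to DMSO; parallel SRB staining monitored overt cytotoxicity.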

Read-out in assay [9]: Intercellular Adhesion Molecule 1 (ICAM1), ICAM1 (gene 3383)
As to the kind of experiment: BSK_BE3C_ICAM1: BioMAP Diversity Plus: BE3C Assay for Intercellular Adhesion Molecule 1 (ICAM1) Biomarker Activity (AID 2284278).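 Note: cell-surface ICAM-1 protein level quantified by ELISA.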 The settings on record: primary human bronchial epithelial cells. An outline of the steps:
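hu bronchial epithelial primary cells, 24 h cpd exposure, ICAM-1 ELISA; gain-of-signal fit vs DMSO baseline.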

Read-out in assay [10]: Interferon-inducible T-cell alpha chemoattractant (ITAC), CXCL11 (gene 6373)
In words: BSK_BE3C_ITAC: BioMAP Diversity Plus: BE3C Assay for Interferon-inducible T-cell alpha chemoattractant (ITAC) Biomarker Activity (AID 2284279). The settings on record: primary human bronchial epithelial cells. The procedure, abridged: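 Steps: dose human bronchial epithelial cells with chemical; incubate 24 h; measure I-TAC by ELISA; fit endpoint in positive direction against DMSO control. Cytotoxicity was checked in parallel cultures by SRB staining at harvest.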

Read-out in assay [11]: Interleukin-8 (IL8), CXCL8 (gene 3576)
As to the kind of experiment: BSK_BE3C_IL8: BioMAP Diversity Plus: BE3C Assay for Interleukin-8 (IL8) Biomarker Activity (AID 2284280). The settings on record: primary human bronchial epithelial cells. The procedure, abridged:
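Dose human bronchial epithelial cells with chemical; incubate 24 h; quantify IL-8 by ELISA; fit response upward versus DMSO controls.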

Read-out in assay [12]: Epidermal growth factor receptor (EGFR), EGFR (gene 1956)
As to the kind of experiment: BSK_BE3C_EGFR: BioMAP Diversity Plus: BE3C Assay for Epidermal growth factor receptor (EGFR) Biomarker Activity (AID 2284281). The settings on record: primary human bronchial epithelial cells. The procedure, abridged:
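ELISA read-out of EGFR levels on human bronchial epithelial primary cells collected 24 h post-dosing. DMSO served as negative control and baseline for gain-of-signal fitting.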

Read-out in a further assay: KRT18 (gene 3875)
As to the kind of experiment: BSK_BE3C_Keratin818: BioMAP Diversity Plus: BE3C Assay for Keratin 818 Biomarker Activity (AID 2284282). The settings on record: primary human bronchial epithelial cells. An outline of the steps:
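In this multiplexed primary-cell system, bronchial epithelial cells were dosed and harvested at 24 h. Keratin 8/18 was determined by ELISA and analysed for increases over DMSO controls.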

Read-out in assay [13]: Matrix Metallopeptidase 9 (MMP9), MMP9 (gene 4318)
As to the kind of experiment: BSK_BE3C_MMP9: BioMAP Diversity Plus: BE3C Assay for Matrix Metallopeptidase 9 (MMP9) Biomarker Activity (AID 2284283). The settings on record: primary human bronchial epithelial cells. The procedure, abridged: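 Human primary bronchial epithelial cells in the BE3C system were dosed with compound for 24 h. MMP-9 was measured by ELISA, and the positive-direction response was fitted relative to DMSO as baseline. Parallel SRB staining gauged cytotoxicity.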

Read-out in assay [14]: Plasminogen activator inhibitor-1 (PAI1), SERPINE1 (gene 5054)
In words: BSK_CASM3C_PAI1: BioMAP Diversity Plus: CASM3C Assay for Plasminogen activator inhibitor-1 (PAI1) Biomarker Activity (AID 2284284). The settings on record: primary human coronary artery smooth muscle cells.

Read-out in assay [15]: Monocyte Chemoattractant Protein-1 (MCP1), CCL2 (gene 6347)
As to the kind of experiment: BSK_hDFCGF_MCP1: BioMAP Diversity Plus: hDFCGF Assay for Monocyte Chemoattractant Protein-1 (MCP1) Biomarker Activity (AID 2284285). The settings on record: primary human foreskin fibroblasts. The procedure, abridged:
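MCP-1 ELISA readout was taken 24 hours after dosing primary human dermal fibroblasts in the hDFCGF system, with DMSO as baseline. Parallel sulforhodamine B staining of total protein tracked overt cytotoxicity.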

Read-out in assay [16]: Vascular cell adhesion molecule 1 (VCAM1), VCAM1 (gene 7412)
In words: BSK_IMphg_VCAM1: BioMAP Diversity Plus: IMphg Assay for Vascular cell adhesion molecule 1 (VCAM1) Biomarker Activity (AID 2284286). The settings on record: primary human endothelial cells with macrophages. An outline of the steps: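 ELISA read-out of VCAM-1 on venular endothelial cell/macrophage co-cultures at 24 h post-treatment, with DMSO as baseline and positive-direction fitting. Parallel sulforhodamine B total-protein staining (560 nm) served as the overt cytotoxicity measure.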

Read-out in assay [17]: Intercellular Adhesion Molecule 1 (ICAM1), ICAM1 (gene 3383)
In words: BSK_hDFCGF_ICAM1: BioMAP Diversity Plus: hDFCGF Assay for Intercellular Adhesion Molecule 1 (ICAM1) Biomarker Activity (AID 2284287). The settings on record: primary human foreskin fibroblasts. The procedure, abridged:
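ICAM-1 ELISA readout 24 h after dosing, DMSO as baseline, in human dermal foreskin fibroblast cultures. Cytotoxicity checked in parallel wells by SRB staining (0.1% SRB, 10% TCA fixation, 560 nm).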

Read-out in a further assay: CD40, CD40 (gene 958)
As to the kind of experiment: BSK_IMphg_CD40: BioMAP Diversity Plus: IMphg Assay for CD40 Biomarker Activity (AID 2284288). The settings on record: primary human endothelial cells with macrophages. An outline of the steps: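 ELISA read-out of cell-surface CD40 at 24 h in human venular endothelial cell/macrophage co-cultures. Activity fitted in the positive direction against DMSO; parallel SRB staining (560 nm) gauges overt cytotoxicity.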

Read-out in assay [18]: TIMP metallopeptidase inhibitor 1 (TIMP1), TIMP1 (gene 7076)
In words: BSK_MyoF_TIMP1: BioMAP Diversity Plus: MyoF Assay for TIMP metallopeptidase inhibitor 1 (TIMP1) Biomarker Activity (AID 2284269). The settings on record: primary human lung fibroblasts. An outline of the steps: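 Primary human lung fibroblasts, MyoF multiplex system; chemical exposure 24 h; TIMP-1 by ELISA; positive fitting direction vs DMSO control.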

Where “and” joins values, the source holds several entries; their conditions need not be identical. Identical values can stand only once. More than one record can exist for a structure, and the calls need not agree. Calls of active or inactive are those of the source. Rule for the calls: active = hit-call score of the fitted dose curve at least 0.9, where 1 is the maximum; inactive = score below 0.9.

Broadly, the AC50 is the midpoint of the concentration-response curve, whichever way the signal moves. In the case of `C[N+](C)(C)CCCNS(=O)(=O)C(F)(F)C(F)(F)C(F)(F)C(F)(F)C(F)(F)C(F)(F)C(F)(F)C(F)(F)F`, the result in assay [1], in [4], in assay [5], in assay [6], in [9] and in assay [10] was inactive. In addition, the result (in assay [12]; with KRT18 (gene 3875); in assay [13]; in [14]; in assay [17]) was inactive. The AC50 is 52.2 µM (active) and 51.4 µM (active) in assay [2]; 8.18 µM (active) and 7.16 µM (active) in assay [3]; 9.46 µM (active) and 30 µM (active) in assay [7]; 43 µM (active) and 30 µM (active) in [8]; 18.1 µM (active) in assay [11]; 44.8 µM (active) and 44.4 µM (active) in assay [15]. The concentration at half-maximal activity (AC50) in assay [16] was 13.9 µM (active) and 22.4 µM (active); in the assay with CD40, CD40 (gene 958), 21.8 µM (active) and 23.9 µM (active).
As to `O=C(Cl)c1c(Cl)c(Cl)c(C(=O)Cl)c(Cl)c1Cl`, the outcome in assay [18] was inactive.
For the compound `CC(C)C(=O)OCCc1ccccc1`, the result (in [9]; in assay [10]; in [11]; in assay [12]; in the assay with KRT18 (gene 3875); in assay [13]) was inactive. Also, the outcome in assay [14], in assay [15] and in assay [17] was inactive. For the same compound, the AC50 in the assay with KRT18 (gene 3875) is 0.522 µM (active).
As to `CCN1CN(CC)CN(CC)C1`, in assay [18], the outcome was inactive.
For the compound `c1ccc2sc(SSN3CCOCC3)nc2c1`, the AC50 in assay [18] is 31.5 µM (active).
In the case of `CC(c1cc(C(C)(C)C)cc(C(C)(C)C)c1O)c1cc(C(C)(C)C)cc(C(C)(C)C)c1O`, the result in [18] was inactive.
`Nc1nc(N)nc(-c2ccccc2)n1`: the result (in assay [9]; in assay [10]; in assay [11]; in [12]; with KRT18 (gene 3875); in assay [13]) was inactive. The outcome in assay [14], in assay [15] and in assay [17] was inactive.
`CCC1(C)C(=O)N(Cl)C(=O)N1Cl` (configuration not stated): the outcome in [18] was inactive.
For the compound `CC(CCC(=O)O)(c1ccc(O)cc1)c1ccc(O)cc1`, the result (in assay [9]; in assay [10]; in [11]; in assay [12]; with KRT18 (gene 3875); in assay [13]) was inactive. Moreover, the result in assay [14], in assay [15] and in assay [17] was inactive.

The values are drawn from PubChem BioAssay (EPA / NIEHS).
